# Results reported in PubChem BioAssay.
# Inconclusive results are not listed. For some of these results: Measured potencies and affinities stand elsewhere. Calls of active or inactive are those of the source. Unless noted, no rule for the calls is given here.
# How the values were obtained:
# [1] = circadian clock period modulators, cell-based, LOPAC library, luminescence reporter (AID 2774); conditions: circadian reporter cells, at 7 µM, actives lie on both sides;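 also: values are relative to mean of DMSO wells on each plate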
# [2] = test system: Hepatitis C virus NS3 helicase; assay: HCV NS3 helicase inhibitors, primary screen, biochemical, fluorescence polarization, LOPAC1280 library (AID 687035; in the data active = inhibition above about 37%); conditions: Purified HCV NS3 helicase, Cy5-dT15 ssDNA binding fluorescence polarization; stronger effect = higher value; concentration not given here
# [3] = Cy5 fluorescence quenching or enhancement artefacts, artefact control for HCV NS3 helicase inhibitor project, biochemical, LOPAC1280 (AID 687037); conditions: Cy5-DNA-NS3h complex fluorescence interference counterscreen
# [4] = phospholipid biosynthesis inhibitors in animal cells, primary screen, cell-based, LOPAC library, screen 4 (AID 1347384); conditions: phospholipid biosynthesis inhibition screen, at 10 µM
# [5] = growth inhibition of DIPG glioma cells, dose response, cell-based, SU-DIPG-XIII, MIPE4.0, CellTiter-Glo, qHTS (AID 1347061; cut-off not given, nearly all actives have AC50 up to about 37 µM;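 also: cells exposed to compound for 48 hours before readout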); conditions: SU-DIPG-XIII viability, CellTiter-Glo ATP luminescence
# [6] = growth inhibition of DIPG glioma cells, dose response, cell-based, SU-DIPG-XVII, MIPE5.0, CellTiter-Glo, qHTS (AID 1347060; cut-off not given, nearly all actives have AC50 up to about 26 µM;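 as to AC50: cells exposed to compound for 48 hours before viability readout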); conditions: SU-DIPG-XVII viability, CellTiter-Glo ATP luminescence
# [7] = molecular target: ATP-dependent translocase ABCB1 (Homo sapiens) (UniProt P08183); assay: MDR1 (ABCB1) efflux transporter inhibition, cell-based (AID 377; in the data active = fluorescence slope change above about 50%); conditions: MDR1-expressing cells, fluorescent substrate accumulation slope; stronger effect = higher value; concentration not given here
# [8] = polyglutamine-triggered caspase-3 activation inhibitors, cell-based (AID 1583); conditions: polyglutamine-induced caspase-3 activation, cell assay; stronger effect = higher value;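 tested at 10 µM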
# [9] = suppressors of polyQ aggregation in yeast, 75Q-TubU reporter (AID 1593); conditions: Yeast 75Q polyglutamine aggregation reporter
# [10] = rescue of polyQ-huntingtin neuronal dysfunction in worms, whole organism, C. elegans mechanosensory neurons, N-terminal huntingtin (AID 1599); conditions: touch response, stronger effect = higher value
# [11] = inhibitors of mitochondrial cytochrome c release, biochemical, purified mitochondria (AID 1603); conditions: stronger effect = lower value;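 also: mouse liver mitochondria challenged with calcium chloride; signal normalized to the plate average as 100%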
# [12] = inhibitors of polyQ protein aggregation (AID 1604); conditions: polyglutamine-induced protein aggregation inhibition assay; stronger effect = higher value; tested at 2.5 µM
# [13] = enhancers of glutamate uptake in motor neurons, MN-1 cell line (AID 1612); conditions: MN-1 motor neuron cells, stronger effect = higher value;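 also: tested at 1 µM final; 0% = mean of DMSO vehicle wells on each plate; positive means more glutamate uptake than control and negative means less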
# [14] = reducers of polyQ inclusions in PC12 cells, cell-based, NGF-treated PC12, GFPQ80 (AID 1614); conditions: PC12 NGF-treated GFP-polyQ80 inclusion reduction;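 also: lower means fewer inclusions and 0 means no inclusions at all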
# [15] = suppressors of polyglutamine aggregation in yeast, 75Q-TubH (AID 1616); conditions: S. cerevisiae 75Q-TubH polyglutamine aggregation suppression; stronger effect = higher value
# [16] = test system: Aerobactin synthetase IucA (Klebsiella pneumoniae); assay: IucA aerobactin synthetase inhibitors, biochemical, Tocris library, absorbance (AID 1345561); conditions: purified IucA enzyme assay, absorbance (OD) read-out; stronger effect = lower value;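 tested at 8 µM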;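 also: 100% = enzyme without compound and 0% = no enzyme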
# [17] = inhibitors of Cryptococcus chitosan production, flow cytometry, Cibacron Brilliant Red staining (AID 1347148); conditions: Cryptococcus neoformans chitosan, stronger effect = lower value; at 10 µM unless noted;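 also: compound exposure lasted three days at 37 degrees C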
# Sequence of ATP-dependent translocase ABCB1 (Homo sapiens) (P08183 whole entry, looked up): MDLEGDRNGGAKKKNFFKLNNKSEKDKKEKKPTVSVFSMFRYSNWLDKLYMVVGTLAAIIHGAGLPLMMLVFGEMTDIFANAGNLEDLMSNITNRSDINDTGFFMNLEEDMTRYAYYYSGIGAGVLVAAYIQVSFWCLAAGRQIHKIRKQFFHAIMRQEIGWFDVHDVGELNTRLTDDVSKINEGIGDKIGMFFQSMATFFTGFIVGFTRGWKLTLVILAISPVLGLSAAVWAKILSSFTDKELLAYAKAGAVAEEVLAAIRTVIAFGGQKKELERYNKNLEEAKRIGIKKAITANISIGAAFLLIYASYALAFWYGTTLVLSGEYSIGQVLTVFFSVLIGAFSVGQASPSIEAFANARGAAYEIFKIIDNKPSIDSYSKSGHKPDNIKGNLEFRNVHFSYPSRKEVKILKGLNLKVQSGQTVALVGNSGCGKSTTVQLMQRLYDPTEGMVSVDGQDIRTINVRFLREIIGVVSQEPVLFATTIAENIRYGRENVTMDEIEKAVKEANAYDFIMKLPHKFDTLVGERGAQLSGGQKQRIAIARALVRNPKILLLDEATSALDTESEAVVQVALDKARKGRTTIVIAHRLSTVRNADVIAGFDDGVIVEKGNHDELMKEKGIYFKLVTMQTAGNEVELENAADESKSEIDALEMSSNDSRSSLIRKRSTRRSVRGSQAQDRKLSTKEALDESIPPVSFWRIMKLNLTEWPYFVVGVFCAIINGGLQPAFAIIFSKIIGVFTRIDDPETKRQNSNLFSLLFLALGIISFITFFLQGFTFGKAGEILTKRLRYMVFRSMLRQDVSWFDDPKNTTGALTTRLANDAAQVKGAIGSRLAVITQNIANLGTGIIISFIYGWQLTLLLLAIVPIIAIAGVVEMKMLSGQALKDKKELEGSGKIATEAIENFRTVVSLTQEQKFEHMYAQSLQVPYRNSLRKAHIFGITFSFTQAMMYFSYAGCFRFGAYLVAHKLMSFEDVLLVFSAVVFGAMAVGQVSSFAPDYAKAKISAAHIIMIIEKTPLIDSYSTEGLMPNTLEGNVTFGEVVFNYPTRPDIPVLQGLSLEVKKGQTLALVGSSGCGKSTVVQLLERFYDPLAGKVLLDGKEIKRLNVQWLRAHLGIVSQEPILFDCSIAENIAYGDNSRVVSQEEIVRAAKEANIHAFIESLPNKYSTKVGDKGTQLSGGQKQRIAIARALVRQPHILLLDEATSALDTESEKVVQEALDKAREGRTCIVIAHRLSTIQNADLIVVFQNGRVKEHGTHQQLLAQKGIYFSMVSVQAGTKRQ
smiles,measurement,setting,value
O=C(O)CN(CCN(CC(=O)O)CC(=O)O)CCN(CC(=O)O)CC(=O)O,period change,[1],0.145 h (inactive)
same,inhibition,[2],-2% (inactive)
same,fluorescence ratio (interference),[3],1 (inactive)
same,outcome,[4],inactive
CCCN(CCC)CCc1cccc2c1CC(=O)N2,period change,[1],0.155 h (inactive)
same,inhibition,[2],-3% (inactive)
same,fluorescence ratio (interference),[3],1 (inactive)
same,outcome,[4],inactive
COc1cc2ncnc(Nc3ccc(F)c(Cl)c3)c2cc1OCCCN1CCOCC1,AC50,[5],38.2 µM (active)
CCCCCCCCCCCCCCCCCCCCCCO,outcome,[5],inactive
CNC1CCCN(c2c(F)cc3c(=O)c(C(=O)O)cn(C4CC4)c3c2OC)C1 (stereo unspecified),outcome,[6],inactive
O=C(O)[C@H](O)[C@@H](O)[C@H](O[C@@H]1O[C@H](CO)[C@H](O)[C@H](O)[C@H]1O)[C@H](O)CO,outcome,[6],inactive
CN1CCN(c2c(F)cc3c(=O)c(C(=O)O)cn4c3c2OCN4C)CC1,outcome,[5],inactive
O=C(CCCCCCC(=O)Nc1ccccc1)NO,AC50,[6],1.86 µM (active)
CNCCc1ccccn1,fluorescence slope change,[7],28.1% (inactive)
same,inhibition,[8],24.5%
same,score,[9],1.2
same,rescue above control,[10],-9.72
same,cytochrome c release ratio,[11],0.91
same,inhibition of aggregation,[12],75.9%
same,glutamate uptake change,[13],-5.29%
same,inclusion score,[14],2
same,aggregation suppression score,[15],1.84
CN(C(=O)CN(CCO)CC(=O)N(C)C(C)(C)Cc1ccccc1)C(C)(C)Cc1ccccc1,inhibition,[8],-62.8%
same,score,[9],1.1
same,rescue above control,[10],0
same,cytochrome c release ratio,[11],5.27
same,inhibition of aggregation,[12],66.7%
same,glutamate uptake change,[13],-0.7%
same,aggregation suppression score,[15],1.14
C[C@@H](O)[C@H]1C(=O)N2C(C(=O)O)=C(SCCN=CN)C[C@H]12,inhibition,[2],-1% (inactive)
same,fluorescence ratio (interference),[3],1 (inactive)
same,outcome,[4],inactive
N=C(N)N1CCc2ccccc2C1,outcome,[4],inactive
CN1C(=O)OC(C)(C)C1=O,fluorescence slope change,[7],1.5% (inactive)
O=C(N/N=C/c1ccc([N+](=O)[O-])o1)c1ccc(O)cc1,fluorescence slope change,[7],-24% (inactive)
C#CCN(C)CCCOc1ccc(Cl)cc1Cl,period change,[1],0.03 h (inactive)
same,inhibition,[2],-6% (inactive)
same,fluorescence ratio (interference),[3],1 (inactive)
same,outcome,[4],inactive
O=C(Nc1ccccc1)OCC(CN1CCCCC1)OC(=O)Nc1ccccc1 (stereo unspecified),fluorescence slope change,[7],147% (active)
CC(=O)CC(c1ccc([N+](=O)[O-])cc1)c1c(O)c2ccccc2oc1=O (stereo unspecified),fluorescence slope change,[7],22.3% (inactive)
CCN(CC)CCc1nc(-c2ccccc2)no1,fluorescence slope change,[7],14.4% (inactive)
CCCCCCC[N+](CC)(CC)CCCCc1ccc(Cl)cc1,fluorescence slope change,[7],178% (active)
Cc1cccc(C)c1NC(=O)CN1CCN(CCCC(c2ccc(F)cc2)c2ccc(F)cc2)CC1,fluorescence slope change,[7],64.3% (active)
Cc1c(N)c(=O)n(-c2ccccc2)n1C,inhibition,[8],13.4%
same,score,[9],1.65
same,rescue above control,[10],-0.44
same,cytochrome c release ratio,[11],0.9
same,inhibition of aggregation,[12],81.5%
same,glutamate uptake change,[13],-10.8%
same,inclusion score,[14],1
same,aggregation suppression score,[15],1.31
CN(C)CC/C=C1\c2ccccc2Sc2ccc(Cl)cc21,inhibition,[8],3.29%
same,score,[9],0.95
same,rescue above control,[10],0
same,cytochrome c release ratio,[11],1.06
same,inhibition of aggregation,[12],59.1%
same,glutamate uptake change,[13],14.9%
same,aggregation suppression score,[15],0.956
CC(=O)N[C@@H](CC(C)C)C(=O)O,inhibition,[8],23.7%
same,score,[9],0.82
same,rescue above control,[10],14.2
same,cytochrome c release ratio,[11],1.03
same,inhibition of aggregation,[12],74.7%
same,glutamate uptake change,[13],2.89%
same,inclusion score,[14],2
same,aggregation suppression score,[15],0.909
CC1=C(/C=C/C(C)=C/C=C/C(C)=C/C(=O)Nc2ccc(O)cc2)C(C)(C)CCC1,period change,[1],-0.145 h (inactive)
same,inhibition,[2],-3% (inactive)
same,fluorescence ratio (interference),[3],1 (inactive)
same,remaining activity,[16],97.3% (inactive)
same,AC50,[6],20.9 µM (active)
same,AC50,[5],34 µM (active)
same,fold fluorescence,[17],6.05 (inactive)
same,outcome,[4],active
